# In the library only some 3.5% were active in any assay of this set; here they are far more common.
# GPR151 ag = human GPR151 activation; Q8TDV0; PathHunter beta-arrestin GPR151 cells, luminescence; activation, % at 11.2 µM; 1% of 650,000 active; AID 1508602; in the data active = activation above about 4.9%;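 note: 0% = median of compound wells and 100% = cells with positive control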
# FBW7 activator = human FBW7 E3 ligase activation, primary screen | AlphaScreen FBW7–phospho-cyclin E peptide binding, activator screen | normalized activity (activation), % at 26.1 µM | 0.13% of 650,000 active; in the data active = normalized activity above about 1.9%;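 note: purified mutant Fbw7 with reduced substrate affinity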
# MITF inh = human MITF inhibition, primary screen | O75030 | AlphaScreen MITF homodimerization, bead proximity signal | inhibition, % at 2.6 µM | 0.91% of 650,000 active | AID 1259374; in the data active = inhibition above about 50%;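 note: 0% = vehicle wells with protein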
# Target sequence (O75030 whole entry, looked up): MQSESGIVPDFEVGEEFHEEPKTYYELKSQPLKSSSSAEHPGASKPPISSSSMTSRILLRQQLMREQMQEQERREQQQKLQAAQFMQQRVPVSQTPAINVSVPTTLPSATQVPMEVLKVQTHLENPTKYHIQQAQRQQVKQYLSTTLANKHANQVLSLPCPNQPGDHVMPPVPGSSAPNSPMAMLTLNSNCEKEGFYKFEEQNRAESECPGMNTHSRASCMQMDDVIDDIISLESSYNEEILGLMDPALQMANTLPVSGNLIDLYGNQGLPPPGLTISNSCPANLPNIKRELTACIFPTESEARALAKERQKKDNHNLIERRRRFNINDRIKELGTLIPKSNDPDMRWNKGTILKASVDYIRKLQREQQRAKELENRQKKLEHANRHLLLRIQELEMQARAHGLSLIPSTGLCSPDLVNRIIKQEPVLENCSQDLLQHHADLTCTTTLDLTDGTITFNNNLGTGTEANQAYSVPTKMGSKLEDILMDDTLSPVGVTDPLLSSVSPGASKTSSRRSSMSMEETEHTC
# TEAD-YAP inh = TEAD-YAP interaction inhibition. HEK-TIYL cells, TEAD-Gal4/YAP UAS-luciferase luminescence. 1.4% of 640,000 active. inhibition, % at 9.12 µM. AID 1259422; in the data active = inhibition above about 32%;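 note: 0% = median of test compound wells and 100% = reference inhibitor wells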
# Numbers without * were called inactive.
SMILES,GPR151 ag,FBW7 activator,MITF inh,TEAD-YAP inh
Cc1ccc(-c2cnc(NC3CC3)nc2)cc1,-6,1,11,54*
COc1ccc(CCNc2nc(Nc3ccncc3)nc3c2ncn3-c2ccsc2)cc1,0,0,6,42*
Cc1ccc(C(=O)N/C(=C\c2ccc3c(c2)OCO3)C(=O)Nc2ccc(Br)cc2)cc1C,2,0,-1,2
CCCNc1cc(C)nc(Nc2cc(OC)c(OC)c(OC)c2)n1,4,0,7,12
COCCNc1cc(-c2ccccn2)nc(-c2ccccc2)n1,-1,0,1,17
O=C(NNC1=NCCC1)c1ccc(Br)cc1,0,0,5,-5
CCOC(=O)c1c(C)[nH]c(C)c1C(=O)CCl,-1,0,7,71*
COc1ccc(C2CC(=O)N(CC(=O)c3ccccc3)c3ccccc3S2)cc1OC (stereo not given),2,0,5,76*
O=C(Cn1c2ccccc2n2nc(-c3cccs3)nc12)c1ccccc1,1,0,-3,-7
COc1ccc(NC(=O)C(=O)NC2CCCCC2C)c(OC)c1 (stereo not given),0,0,5,6
COc1ccc(S(=O)(=O)NCCc2sc(-c3ccccc3)nc2C)cc1C,2,0,15,4
COc1ccc(O)c(CN2CCc3nnc(-c4ccccc4)n3CC2)c1,-1,0,12,9
CCC(Nc1ccc(Br)cc1)C(=O)N/N=C/c1cc(OC)ccc1O (stereo not given),1,0,4,22
c1ccc2c(OCCN3CCCCC3)cccc2c1,0,0,-1,-1
CCOC(=O)c1sc2ncn(CC(=O)NCCC3=CCCCC3)c(=O)c2c1C,2,2.2*,-13,-4
O=C(CN(c1ccc(Cl)c(C(F)(F)F)c1)S(=O)(=O)c1ccccc1)NCc1ccccn1,0,0,7,-4
Cn1c(=O)c2c(nc(Cl)n2Cc2ccc([N+](=O)[O-])cc2)n(C)c1=O,0,0,5,5
O=[N+]([O-])c1cc(N=Cc2ccccc2O)ccc1Cl,0,0,-4,2
O=C(CCc1ccccc1)Nc1ccc(S(=O)(=O)N2CCC(c3nc4ccccc4[nH]3)CC2)cc1,0,0,14,32*
c1ccc2c(c1)ccc1nnc(-c3c[nH]c4ccccc34)n12,-1,0,18,7
NC(=O)c1ccc(-c2nc(NCCCN3CCCC3=O)c3ncn(-c4ccsc4)c3n2)cc1,0,0,3,49*
c1ccc(-c2cc(N3CCc4ccccc4C3)nc(-c3ccccn3)n2)nc1,1,-1,85*,69*
COC(=O)C1=C(C)N(C)C(=O)NC1c1ccccc1OC (stereo not given),1,1,11,9
CC1=Nc2ccc(C)cc2NC(=O)C1,0,0,15,-3
CCc1ccccc1NC(=O)c1sc2nc3c(cc2c1N)C(=O)CCC3,-1,0,8,54*
SMILES,GPR151 ag,FBW7 activator,MITF inh,TEAD-YAP inh
O=C1c2c(O)cc(O)cc2OC(c2ccc(O)c(O)c2)C1O (stereo not given),2,0,14,-1
Cc1ccc(OCc2nc(-c3ccccn3)no2)c(Br)c1,-7,0,4,39*
COc1ccccc1NC(=O)Cn1cnc2sc(C(=O)N3CCN(c4ccccc4OC)CC3)c(C)c2c1=O,-1,2.1*,14,10
CCOc1ccccc1C(=O)Nc1ccccc1C(=O)OC,2,0,-9,53*
CCOc1cc(C2C(C(=O)OC)=CN(Cc3ccc(OC)c(OC)c3)C=C2C(=O)OC)ccc1O,0,1,13,48*
O=C(Nc1nnc(N2CCCC2)s1)Nc1ccccc1C(F)(F)F,3,0,-4,-23
NNc1nc(-c2ccc(O)c(O)c2)cs1,0,0,103*,6
COc1ccccc1CNC(=O)C(Cc1ccccc1)NS(=O)(=O)c1cccs1 (stereo not given),1,1,10,3
O=C1NC2(CCCCCCC2)C(=O)N1CCOc1ccccc1F,0,0,1,8
COc1cncc(-c2cnc3ccc(NC4CCOCC4)nn23)c1,1,0,11,42*
CC(C)(C)c1ccc2c(c1)NC(=O)CO2,0,0,-14,35*
COc1cccc(Nc2cc(N3CCCCC3)c3noc4c3c2C(=O)c2ccccc2-4)c1,-2,-1,41,0
FC(F)(F)c1cccc(CN2CCSCC2)c1,1,0,18,3
Cc1ccc(NC(=S)N(Cc2ccccc2)Cc2cccs2)cc1C,1,0,-7,57*
Cc1csc(N/N=C\c2ccccn2)n1,-7,-2,16,79*
O=C(NCc1ccc2c(c1)OCO2)c1cc(COc2ccc3ncccc3c2)on1,1,0,4,35*
COc1cc2nc(-c3ccc(C(=O)NC4CC4)cc3)nc(Nc3ccc(Oc4ccccc4)cc3)c2cc1OC,1,3.7*,-7,35*
C=CCN(c1ccccc1)S(=O)(=O)c1ccc(F)c(C(=O)NCCc2ccccc2)c1,0,0,2,35*
COCCn1c(CCC(=O)O)ccc1-c1ccccc1,-1,0,17,-5
COc1ccc(OC)c(C2C(C#N)=C(N)N(N(C)C)C3=C2C(=O)CC(c2ccccc2)C3)c1 (stereo not given),-1,0,6,57*
Oc1ccc(-c2nc(-c3ccc(Br)cc3)no2)cc1,-8,0,2,50*
COc1ccc(N2CCN(Cc3ccc(OC)cc3OC)CC2)cc1,0,0,39,-14
CCOC(=O)CSC1=C(C#N)C(c2ccccc2F)CC(=O)N1 (stereo not given),1,0,14,48*
Cc1ccc(-c2cnc(SCC(=O)NC(C)C)n2Cc2ccco2)cc1,1,0,1,2
O=C(Nc1ccccc1[N+](=O)[O-])c1cccc(S(=O)(=O)N2CCCC2)c1,-1,0,15,-6
CCC(=O)Nc1ccc2oc(-c3cccc(I)c3)nc2c1,-3,0,6,-18
COc1cccc(CSc2nncn3c2cc2oc(C)cc23)c1,-1,24*,6,-5
Cc1cc(C(=O)N/N=C/c2ccc([N+](=O)[O-])o2)n[nH]1,-1,1,23,32*
CCN1CCN(C(c2ccc3ncccc3c2)c2nnnn2C(C)(C)C)CC1 (stereo not given),1,0,10,0
